From ChEMBL document CHEMBL1961873, “Compounds: GSK PKIS; Assays: Nanosyn kinase panel” (2012)

system: Tyrosine-protein kinase ABL1 (Homo sapiens), P00519 [T315I]; conditions: at 1 µM

Point of comparison: `Cc1ccc2c(-c3ccnc(Nc4cccc(C(F)(F)F)c4)n3)c(-c3ccccc3)nn2n1`, inhibition 20.8%. Against it:
- Cc1ccc(NC(=O)CC2CC2)cc1-c1ccc(C(=O)NCC2CC2)cc1 — lower, 2.68%
- Cc1ccc(Nc2ccnc(Nc3cccc(C(N)=O)c3)n2)cc1O — higher, 39.8%
- CN(c1ccc(NC(=O)Nc2ccc(OC(F)(F)F)cc2)cc1)c1ccnc(Nc2cccc(S(N)(=O)=O)c2)n1 — higher, 86.2%
- CS(=O)(=O)CCNCc1nc(-c2ccc3ncnc(Nc4ccc(OCc5cccc(C(F)(F)F)c5)cc4)c3c2)cs1 — lower, 1.2%
- Cc1nc(-c2ccccc2)n2nc(NCCCN3CCOCC3)ncc12 — lower, 7.48%
- CN(C)C(=O)O[C@H]1CN[C@H](C#Cc2cc3ncnc(Nc4ccc(OCc5cccc(F)c5)c(Cl)c4)c3s2)C1 — lower, 1.25%
- NC(=O)c1sc(-n2cnc3ccccc32)cc1OCc1ccccc1Br — lower, 4.17%
- COc1cc(/C=N/Nc2ncnc3c2cnn3C(C)C)ccc1O — higher, 47.8%
- CC(C)c1ccc2c(c1)NC(=O)/C2=N/Nc1ccc(S(N)(=O)=O)cc1 — lower, 6.52%
- NS(=O)(=O)c1ccc(NC=C2C(=O)Nc3ccc4ncsc4c32)cc1 — higher, 61.6%
- CN(C)c1cc2c(Nc3ccc4c(cnn4Cc4ccccc4)c3)ncnc2cn1 — lower, -1.27%
- Oc1cccc(-c2nc(-c3ccccc3)[nH]c2-c2ccncc2)c1 — lower, 8.47%
- CCn1c(-c2nonc2N)nc2ccc(F)cc21 — lower, 5.94%
- CN1CCN(C(=O)c2ccc(NC(=O)Nc3ccc(N(C)c4ccnc(Nc5ccc(CS(C)(=O)=O)cc5)n4)cc3)cc2)CC1 — higher, 61.5%
- Nc1nccc(-c2c(-c3ccc(F)cc3)nn3cc(C(F)(F)F)ccc23)n1 — lower, 1.21%
